In PubChem BioAssay AID504521 (NMMLSC, 2011):
This is one part of the list. A number with no mark means an inactive call.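 Rule for the calls: active = compounds whose bead fluorescence drops by more than 37 kMESF across the dose range, marking them as dye quenchers; inactive = the rest.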

Assay: aptamer fluorescence quenchers, flow cytometry – biochemical, cherry pick 1, bead-based flow cytometry, artefact control for GRK2 RNA aptamer inhibitor project, dose response (AID 504521)
Conditions: Fluorescent RNA aptamer beads, quenching, hits give high values

SMILES | fluorescence change (kMESF span)
COc1ccc(N2CCN(C(CNS(=O)(=O)c3ccc(C)cc3)c3ccccc3)CC2)cc1 (stereo not given) | 7.4 kMESF
CCN1/C(=C/c2ccc3ccc(C)cc3[n+]2CC)Sc2ccccc21 | -1.6 kMESF
CCN1/C(=C\c2ccc3ccccc3[n+]2CC)Sc2cc(C)ccc21 | 8.1 kMESF
O=C(CCS(=O)(=O)c1ccc(Br)cc1)NCCc1ccc(Cl)cc1 | 10.9 kMESF
C=C(C)C(=O)Nc1cccc(C2=NOC3(C2)C[C@H](C(N)=O)N(C(=O)C(c2ccccc2)c2ccccc2)C3)c1 (stereo not given in full) | -3.5 kMESF
